This is part of a sample that, as a whole, favours compounds with a hit. Of some 83,000 tested, about 20% had one in any assay.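 Plates (96-well) were seeded with cells, treated with compound at one concentration, and incubated for 48 hours before percent growth was determined.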 Unmarked numbers belong to inactive results. Activity calls are given as the source filed them. Rule for the calls: active = growth percent below 10; inactive = the rest.
Key:
Test in all cases: NCI-60 one-dose screen, 48 h (100 = growth as untreated, 0 = no growth, -100 = all killed)
Conditions in all cases: 10 µM unless noted
SR leukemia = system: SR leukemia
OVCAR-8 ovarian = system: OVCAR-8 ovarian
OVCAR-5 ovarian = system: OVCAR-5 ovarian
OVCAR-4 ovarian = system: OVCAR-4 ovarian
SK-OV-3 ovarian = system: SK-OV-3 ovarian
IGROV1 ovarian = system: IGROV1 ovarian
OVCAR-3 ovarian = system: OVCAR-3 ovarian
HS 578T breast = system: HS 578T breast
NCI/ADR-RES ovarian = system: NCI/ADR-RES ovarian
T-47D breast = system: T-47D breast
SW-620 colon = system: SW-620 colon
MCF7 breast = system: MCF7 breast
HCT-116 colon = system: HCT-116 colon
HCC-2998 colon = system: HCC-2998 colon
KM12 colon = system: KM12 colon
MDA-MB-435 melanoma = system: MDA-MB-435 melanoma
BT-549 breast = system: BT-549 breast

Compound	growth (SR leukemia)	growth (OVCAR-8 ovarian)	growth (OVCAR-5 ovarian) [%]	growth (OVCAR-4 ovarian)	growth (SK-OV-3 ovarian)	growth (IGROV1 ovarian)	growth (OVCAR-3 ovarian)	growth (HS 578T breast)	growth (NCI/ADR-RES ovarian)	growth (T-47D breast)	growth (SW-620 colon)	growth (MCF7 breast)	growth (HCT-116 colon)	growth (HCC-2998 colon)	growth (KM12 colon)	growth (MDA-MB-435 melanoma)	growth (BT-549 breast)
COC(=O)Nc1ccc(-c2nc(-c3cccc(OC)c3)c(-c3ccnc(Br)c3)[nH]2)cc1	3.64% (active)	48%	85.6	51.5%	88.1%	72.5%	70.2%	33.4%	45.2%	22.2%	74.5%	33.1%	54.2%	71.5%	48%	–	–
Cc1ccc2sc3c(NCCCN)nc4ccccc4c3c(=O)c2c1	-31.8% (active)	38.3%	85.8	28%	90.2%	65.7%	2.61% (active)	59.8%	39.4%	54.6%	-79.7% (active)	-21.2% (active)	-53.2% (active)	-86.1% (active)	-74.6% (active)	-71.7% (active)	–
CCC(=O)Nc1ccc(-c2nc(-c3cccc(OC)c3)c(-c3ccnc(Br)c3)[nH]2)cc1	25.3%	58.2%	87	46.8%	101%	81%	65.4%	39.2%	67.9%	28.4%	80.4%	25.5%	63.7%	69%	43.2%	–	–
CCCCCCn1c(-c2ccc(C(=O)O/N=C(\N)c3ccc(OC)cc3)cc2)nc(-c2ccccc2)c1-c1ccccc1	-37.5% (active)	1.03% (active)	25.5	7.82% (active)	77.9%	-68.1% (active)	18%	-20.4% (active)	-36.9% (active)	-30.4% (active)	-1.32% (active)	-39.3% (active)	-56.1% (active)	3.48% (active)	15.7%	–	-2.06% (active)
O=C(Nc1ccc(-c2nc(-c3cccc(OCCN4CCOCC4)c3)c(-c3ccnc(Br)c3)[nH]2)cc1)c1ccccc1	-11.6% (active)	41.5%	35.4	55.2%	-25.6% (active)	43.4%	44.2%	-41% (active)	53.4%	27.6%	2.49% (active)	–	10% (active)	11.3%	–	–	–
CCOC(=O)Nc1ccc(-c2nc(-c3cccc(OCCN4CCOCC4)c3)c(-c3ccnc(Br)c3)[nH]2)cc1	-12.9% (active)	43.8%	66.9	52.7%	80.8%	63.6%	48.6%	-16.4% (active)	60.7%	35.6%	42.6%	11.6%	30.9%	38.5%	20.2%	–	56.4%
COc1cccc(-c2nc(-c3ccc(NC(=O)c4ccccc4)cc3)[nH]c2-c2ccnc(Br)c2)c1	-2.71% (active)	34%	47.9	38.4%	6.72% (active)	55.1%	40%	-25.8% (active)	35.5%	14.7%	30.8%	–	30.7%	31.1%	20%	–	47.1%
O=c1c2cccc(Cl)c2sc2c(NCCCNCCO)nc3ccccc3c12	-51.2% (active)	27%	62.5	11.1%	53.2%	15.3%	-7.4% (active)	20.3%	38.4%	42.7%	-97.6% (active)	–	-58.9% (active)	-88% (active)	-62.1% (active)	-87.1% (active)	–
CCOC(=O)c1sc2ncc(-c3ccc(OC)cc3)n2c1C	104%	91.6%	105	97.5%	78.7%	81.4%	108%	94.1%	92.3%	93.6%	94.1%	89.9%	92.4%	105%	101%	–	102%

Reference: PubChem BioAssay (NCI)
